USP30 inh – inhibitors of human USP30 deubiquitinase. purified USP30, Ub-rhodamine cleavage fluorescence. inhibition, % at 25 µM. 47,000 compounds, 5.3% hits
USP8 block – human USP8 deubiquitinase inhibition | P40818 | inhibition, % at 20 µM | AID 1645853 | purified USP8, Ub-rhodamine cleavage fluorescence, 30 min | 47,000 compounds, 4.2% hits
USP17 inh – human USP17-like deubiquitinase inhibition. A8MUK1. purified USP17, Ub-rhodamine cleavage fluorescence, 3 h. inhibition, % at 50 µM. 47,000 compounds, 6.5% hits. AID 1645855
Target sequence (A8MUK1 whole entry, looked up): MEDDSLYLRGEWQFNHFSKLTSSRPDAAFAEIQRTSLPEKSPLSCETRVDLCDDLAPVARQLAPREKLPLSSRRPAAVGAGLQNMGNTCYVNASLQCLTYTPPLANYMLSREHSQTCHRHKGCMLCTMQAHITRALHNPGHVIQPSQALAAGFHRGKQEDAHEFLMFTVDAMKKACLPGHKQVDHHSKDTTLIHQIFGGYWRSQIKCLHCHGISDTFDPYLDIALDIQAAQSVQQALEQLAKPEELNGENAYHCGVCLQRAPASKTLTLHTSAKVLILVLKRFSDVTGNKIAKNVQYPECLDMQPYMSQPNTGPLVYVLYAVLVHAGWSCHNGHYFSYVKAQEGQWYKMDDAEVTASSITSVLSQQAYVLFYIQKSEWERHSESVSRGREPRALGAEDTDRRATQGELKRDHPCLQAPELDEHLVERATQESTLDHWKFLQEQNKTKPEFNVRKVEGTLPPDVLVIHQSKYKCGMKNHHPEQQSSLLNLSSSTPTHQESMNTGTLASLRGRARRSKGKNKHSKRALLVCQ
USP28 block – human USP28 deubiquitinase inhibition | purified USP28, Ub-rhodamine cleavage fluorescence, 30 min | inhibition, % at 25 µM | AID 1645857 | Q96RU2 | 47,000 compounds, 3% hits
Active calls of the source: *; i = inactive; . = no result shown. A selection: hits, their analogues and other compounds. The true share with any hit is near 13%. Cut-off read from the data, not from the text of the source: active = inhibition above about 30%; inactive = the rest.

SMILES	USP30 inh	USP8 block	USP17 inh	USP28 block
Cc1ccc(NS(=O)(=O)c2cc(NC(=O)CCOc3ccccc3C)ccc2C)c(C)c1	27.9	7.5	16.6	12.3
Cc1nn(-c2ccccc2)c2c1C(c1ccco1)c1c(ncn3nc(CO/N=C/c4ccccc4Cl)nc13)O2 (configuration not stated)	-10.5	0.0	-0.9	-13.0
COc1ccc(CNC(=O)c2cccc(-c3cnc(N4CCCC4)nc3)c2)cc1	49.3*	-0.2	45.2*	0.0
CC(=O)Nc1ccc2nc(N3CCC(C(=O)N4CCN(C)CC4)CC3)cc(C)c2c1	21.8	31.3*	12.9	15.4
CCn1ccc2c(cc(C(=O)Nc3cccc(OC)c3)n2C)c1=O	0.4	0.5	-4.3	83.0*
CCN1CCCC1CN(Cc1cc2cc(OC)ccc2[nH]c1=O)C(=O)NCc1ccccc1 (configuration not stated)	-41.1	-31.9	52.7*	-11.5
Cc1ccc(Cn2cc(-c3noc(-c4ccncc4)n3)nn2)cc1	25.7	3.4	79.1*	8.3
COc1ccc(CNC(=O)c2ccc(N3C(=O)[C@@H]4Cc5ccccc5CN4C3=O)cc2)cc1	-7.1	-16.9	-13.1	-15.6
O=S(=O)(C1CC1)N1CCOC2(CCCN(c3ncc(F)cn3)C2)C1 (configuration not stated)	35.3*	15.8	16.2	14.6
O=c1[nH]c(=O)c2ncn([C@@H]3O[C@H](CO)[C@@H](O)[C@H]3O)c2[nH]1	4.1	0.5	-9.3	-11.1
COc1ccc2cc(C(=O)N3CCC(C(C)C(=O)NC4CCCC4)CC3)[nH]c2c1 (configuration not stated)	-10.4	-36.8	.	-9.2
CC1=C(c2ccc(F)cc2)S(=O)(=O)NC1=NCC(=O)Nc1ccc(F)cc1F	54.2*	1.7	35.7*	2.0
COc1ccc(CN2C[C@@]34CN(C(=O)Cc5ccccc5)C[C@@H](C[C@@H]3S2(=O)=O)O4)cc1	20.8	-3.7	-1.2	4.0
O=C(CC1SC(=O)NC1=O)Nc1cccc(C(F)(F)F)c1 (configuration not stated)	-49.7	-16.0	-9.5	-18.1
CC(C)C12CN3CC(C(C)C)(CN(C1)C3c1ccc([N+](=O)[O-])o1)C2=O (configuration not stated)	16.9	-79.7	17.0	10.6
N#Cc1ccccc1COC(=O)c1cccc(Oc2ccccc2)c1	.	6.0	22.6	.
CC(C)c1ccc(NC(=O)c2ccc(C3Nc4ccccc4S(=O)(=O)N3)cc2)cc1 (configuration not stated)	50.5*	-2.6	64.8*	20.6
O=C(O)c1cccnc1SCC(=O)N1CCN(c2ccccn2)CC1	21.1	19.0	10.5	4.2
CN1C(=O)CO[C@H](c2ccc(NC(=O)c3ccccc3)cc2)[C@H]1CO	19.1	4.2	14.0	-0.3
CC(C)c1ccc(N2CCN(Cc3cccnc3)C2=O)cc1	18.9	0.0	1.5	13.7
Cn1c(=O)c(C2CCCCC2O)nc2c(OCc3ccccc3)nc(N)nc21 (configuration not stated)	-45.7	8.9	41.7*	-9.7
C=C(C)C1CC[C@]2(CO)CCC3(C)C(CCC4[C@@]5(C)CC[C@H](O)C(C)(C)C5CC[C@]43C)C12 (some centres not stated)	16.2	2.5	13.8	5.8
O=C(Nc1ccc(-n2cncn2)cc1)c1ccccc1N1CCOCC1	-13.8	-1.2	-23.9	-0.9
O=C(NCC1CC1)c1ncn2c1CN(CC1CC1)S(=O)(=O)c1ccccc1-2	33.8*	-4.2	3.9	11.4
Cn1cccc1-c1nnc(C2(c3ccc4c(c3)OCO4)CCOCC2)o1	-13.1	0.2	-43.6	-4.6
SMILES	USP30 inh	USP8 block	USP17 inh	USP28 block
CN1CCn2c(-c3cnn(C)c3)cnc2C12CCN(C(=O)c1ccc(Cl)cc1)CC2	-10.8	-13.7	-13.4	-7.3
COc1ccc(CNC(=O)c2c(O)c3cccnc3n(-c3ccccc3)c2=O)cc1	20.4	84.1*	22.2	7.3
Cc1ccc(NC(=O)CNC(=O)c2cc3ccccc3o2)cc1F	-8.8	29.0	-4.7	3.1
Cc1c(O)cc(O)cc1O	-167.2	-331.9	54.4*	-3.5
COc1ccc(NS(=O)(=O)c2cccc(NC(=O)CC(=O)c3ccc([N+](=O)[O-])cc3)c2)cc1	.	11.6	76.1*	.
CN1CCN(C(=O)CC2CCC3(CCNCC3)CC2)C(c2ccccc2)C1 (configuration not stated)	19.4	-65.9	-1.0	0.6
CCn1nnc2cc(-c3noc(CNC(=O)c4cccs4)n3)ccc21	-14.6	-234.2	-42.0	-0.2
COc1ccc(NS(=O)(=O)c2cccc(NC(=O)CCC(=O)c3ccc(Cl)cc3)c2)cc1	-0.5	6.3	9.1	4.4
NC(=O)c1cc(NC(=O)c2ccc3ccccc3c2)cc(C(N)=O)c1	66.4*	0.8	65.6*	57.2*
O=[N+]([O-])c1cccc(-c2nnc(-c3ccccn3)o2)c1	2.2	-116.4	-9.1	-5.8
COc1ccccc1NS(=O)(=O)c1cc(C(=O)NCc2ccncc2)ccc1C	4.3	7.7	-4.0	0.2
Cn1c(=O)c2c(nc3n(CCCO)c(-c4ccccc4)cn23)n(C)c1=O	-11.0	-33.9	-6.2	-3.5
O=C1c2c(O)cc(O)cc2OC(c2ccc(O)c(O)c2)C1O (configuration not stated)	59.6*	5.7	65.0*	55.8*
Cc1cnnn1-c1ccc(C(=O)Nc2ccccc2F)cc1	34.0*	1.0	15.5	12.5
CCOC(=O)N1CCC(NC(=O)c2cnc(OC)nc2)CC1	1.9	-4.5	-1.7	-4.1
COc1ccc(C(=O)c2nnn(-c3ccc(OC(F)(F)F)cc3)c2C)cc1	25.0	33.2*	19.3	28.5
COc1ccccc1CCNC(=O)C1CCn2c(nc3ccccc32)C1 (configuration not stated)	-15.9	-38.5	-0.2	-5.8
CN1C(=O)OC2(CCN(S(=O)(=O)c3ccccn3)CC2)c2ccccc21	2.6	8.7	0.0	0.8
CCc1cccc2c(C(=O)COc3ccc(C#N)cc3)c[nH]c12	90.6*	81.8*	42.9*	70.7*
COc1ccc(NC(=O)Cn2cc(S(=O)(=O)Cc3ccccc3)c3ccccc32)c(OC)c1	3.8	32.7*	19.2	15.8
COc1ccccc1OCCCCn1c(C2CC(=O)N(c3ccccc3F)C2)nc2ccccc21 (configuration not stated)	39.0*	15.6	29.1	8.8
FC(F)(F)c1ccc(Nc2nnnc3ccccc23)cc1	-33.6	63.8*	-8.5	-8.9
CC(=O)N1CCCC(c2nc(C)cc(-c3cc(F)ccc3C(=O)O)n2)C1 (configuration not stated)	63.7*	10.8	7.1	7.4
Cc1ccccc1NC(=O)C(NS(=O)(=O)c1ccc2c(c1)OCCO2)C(C)C (configuration not stated)	7.4	-15.8	39.8*	-0.4
COc1ccc2[nH]cc(S(=O)(=O)c3ccc(C)c(F)c3)c(=O)c2c1	42.6*	7.6	59.1*	14.2
SMILES	USP30 inh	USP8 block	USP17 inh	USP28 block
CNc1nc2c(c(=O)n1C)CCN(C(=O)c1cc3ccccc3n1C)C2	.	-1.3	8.1	.
Cc1ccccc1-c1nnc(-c2ccc(C(=O)NCc3ccccc3F)cc2)o1	66.1*	9.7	35.9*	27.8
COc1ccc(C2c3[nH]c4ccccc4c3C[C@@H]3C(=O)N(Cc4ccccc4)CC(=O)N23)cc1OC (some centres not stated)	-238.0	-24.1	-69.6	-63.6
COc1ccc(NC(=O)CSc2ncnc3c2sc2nc(CC(C)C)c4c(c23)CCC4)cc1	20.7	11.7	8.0	21.2
CCN1CCN(C(=O)CCCN(c2ccccc2)S(C)(=O)=O)CC1	35.0*	2.9	62.1*	22.1
O=C(Cn1ccc2ccn(Cc3ccccc3)c2c1=O)Nc1cccc(F)c1	18.2	31.8*	49.1*	3.0
COc1ccc(CCn2cnc3c([nH]c4ccccc43)c2=O)cc1	96.1*	25.8	34.0*	35.1*
